# Source: PubChem BioAssay
# CHX counter-1 – counter-screen hit for Shiga toxin inhibitors, cycloheximide | 12% of 300,000 active | max response, % | cell reporter, cycloheximide protein synthesis inhibition counterscreen | AID 2314; in the data active = max response mostly above about 13%, no sharp cut-off; inactive = mostly below about 14%; note: read at 38.3 µM for the half of the compounds with a filed dose; 0% is about no effect
# LmPK inhibitor – LmPK (Leishmania mexicana) enzyme inhibition | Q27686 | purified LmPK, Kinase-Glo ATP luminescence, 1 h | Potency, µM (series often up to 57.5 µM), for the others: at the top dose activity change, negative = inhibition, hits mostly inhibitors | 0.37% of 290,000 active; note: potency is the fitted concentration of half-maximal effect; % is set by controls: 0 for no effect and ±100 for the full control effect
# Target sequence (Q27686 whole entry, looked up): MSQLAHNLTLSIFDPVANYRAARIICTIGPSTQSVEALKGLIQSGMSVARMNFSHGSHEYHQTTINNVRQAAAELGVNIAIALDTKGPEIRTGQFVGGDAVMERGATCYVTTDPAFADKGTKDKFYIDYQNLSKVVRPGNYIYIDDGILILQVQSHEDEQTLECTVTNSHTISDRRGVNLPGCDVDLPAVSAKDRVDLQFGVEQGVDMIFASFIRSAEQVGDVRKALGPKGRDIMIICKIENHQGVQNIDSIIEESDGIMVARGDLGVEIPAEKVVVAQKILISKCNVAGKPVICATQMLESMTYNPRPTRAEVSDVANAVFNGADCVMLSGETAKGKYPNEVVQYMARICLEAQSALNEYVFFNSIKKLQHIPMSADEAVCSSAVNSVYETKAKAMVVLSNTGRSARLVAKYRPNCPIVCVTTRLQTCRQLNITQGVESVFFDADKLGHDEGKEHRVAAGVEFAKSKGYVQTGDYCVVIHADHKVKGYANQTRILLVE
#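 In 50 mM imidazole pH 7.2 with 7 mM MgCl2, LmPK (0.1 nM) turned over PEP (0.5 mM) and ADP (0.1 mM) for 1 h at room temperature. Luciferase read-out of ATP.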
# Shiga inhibitor – Shiga toxin inhibition. Vero cells, Shiga toxin protein synthesis inhibition reporter. 9.2% of 290,000 active. inhibition, % at 38.7 µM. AID 2315; in the data active = inhibition mostly above about 28%, no sharp cut-off; inactive = mostly below about 43%; note: 0% is about no effect
# Giardia FBPA inh-1 – blocks Giardia fructose-bisphosphate aldolase activity; A8B2U2; purified Giardia FBPA; AID 2451; Potency, µM (titrated, usually from 59.6 µM), for the others: top-dose activity, negative = inhibition, hits mostly inhibitors; 0.71% of 290,000 active; note: potency is the fitted concentration of half-maximal effect; % is set by controls: 0 for no effect and ±100 for the full control effect; nearly all actives have a fitted effect of over 55% in size
# Target sequence (A8B2U2 whole entry, looked up): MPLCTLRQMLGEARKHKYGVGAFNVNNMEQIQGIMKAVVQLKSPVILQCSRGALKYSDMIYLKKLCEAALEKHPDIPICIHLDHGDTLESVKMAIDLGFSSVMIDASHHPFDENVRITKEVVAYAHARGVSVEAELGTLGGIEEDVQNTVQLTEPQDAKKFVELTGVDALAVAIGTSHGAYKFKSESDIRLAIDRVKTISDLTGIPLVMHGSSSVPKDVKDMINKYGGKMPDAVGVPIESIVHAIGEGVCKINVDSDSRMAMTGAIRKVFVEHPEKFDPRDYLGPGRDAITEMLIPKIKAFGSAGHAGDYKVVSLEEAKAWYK
#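 40 nM FBPA preincubated 10 min at RT with compound (up to 57.5 uM final), then substrate plus GAPDH/TPI/NAD/arsenate coupling and diaphorase/resazurin added. Fluorescence read after 20 min at RT, 525/598 nm.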
# Tb PYK inh – blocks Trypanosoma brucei pyruvate kinase; Q57TT1; TbPYK enzyme, Kinase-Glo Plus ATP luminescence, 45 min; Potency, µM (highest dose often 76.8 µM), without a hit: at the highest dose activity, negative = inhibition, actives largely listed as inhibitors; 0.12% of 410,000 active; AID 624173; note: potency is the fitted concentration of half-maximal effect; % is set by controls: 0 for no effect and ±100 for the full control effect; nearly all actives have a fitted effect of over 50% in size
#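 Activity of T. brucei pyruvate kinase was followed by Kinase-Glo Plus luminescence after the enzyme reacted 45 min at room temperature with 130 uM ADP (final) and substrate. Test compounds were added before ADP at multiple concentrations.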
# RE007 growth inh – less growth of the S. pombe RE007 Vpr strain. S. pombe RE007 Vpr strain, BacTiter-Glo ATP luminescence, 24 h. Potency, µM (series often up to 92.2 µM), without a hit: at the highest dose activity change, negative = less growth, hits mostly inhibitors. 0.21% of 360,000 active. AID 651644; active = well fitted falling curve with a large enough effect; inconclusive = small, poorly fitted or top-dose-only effect; inactive = no such curve, though single readings can be large or run the other way; note: potency is the fitted concentration of half-maximal effect; % is set by controls: 0 for no effect and ±100 for the full control effect; nearly all actives have a fitted effect of over 50% in size
#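 Fission yeast RE007 carrying one integrated HIV-1 vpr copy, seeded at OD 0.01 in PMG+AL medium with 23 nL pinned compound. Grown 24 h at 30 degrees; viability read by BacTiter-Glo luminescence after 5 min.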
# LmPK confirm – Inhibits Leishmania mexicana pyruvate kinase, confirmation | shares compounds with LmPK inhibitor | Potency, µM (highest dose often 57.5 µM), without a hit: at the top dose activity change, negative = inhibition, usual class: inhibitors | 40% of 150 active | purified LmPK, Kinase-Glo ATP luminescence, 1 h;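 active = compounds giving a full or partial concentration-response curve, as inhibitors or activators; inconclusive = weak, top-dose-only or unclear curve responses; inactive = no response at any tested dose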
# CHX counter-2 – counter-screen for Shiga toxin inhibitors: cycloheximide protein synthesis block; shares compounds with Shiga inhibitor; Cycloheximide counterscreen, protein synthesis reporter, Shiga toxin assay; 3% of 510 active; Potency, µM (doses to about 38.3 µM), inactives show top-dose activity (activation), usual class: activators; calls by dose curve; note: potency is the fitted concentration of half-maximal effect; 0% is about no effect
# Giardia growth – inhibitors of Giardia lamblia growth; shares compounds with Giardia FBPA inh-1; Giardia lamblia trophozoite growth inhibition; Potency, µM (top dose mostly 57.5 µM), inactives show top-dose activity change, negative = inhibition, most hits filed as inhibitors; 5% of 1,500 active; AID 2785;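 note: potency is the fitted concentration of half-maximal effect; trophozoites exposed to compound for 48 h at 37 °C; % is set by controls: 0 for no effect and ±100 for the full control effect; nearly all actives have a fitted effect of over 70% in size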
# Mammal cell tox – toxic to mammalian cells in Giardia aldolase counter-screen. shares compounds with Giardia FBPA inh-1. mammalian cell viability counter-screen, qHTS. Potency, µM (highest dose often 57.5 µM), for the others: at the top dose viability change, negative = toxicity, actives largely listed as inhibitors. 4% of 1,500 active;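 note: Chinese hamster ovary cells used as mammalian cytotoxicity surrogate; viability measured as cellular ATP by luminescence; potency is the fitted concentration of half-maximal effect; compound exposure lasted 48 h before reading; % is set by controls: 0 for no effect and ±100 for the full control effect; nearly all actives have a fitted effect of over 60% in size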
# Giardia FBPA inh-2 – confirmation of Giardia fructose-bisphosphate aldolase inhibitors; shares compounds with Giardia FBPA inh-1; purified Giardia aldolase enzyme activity, qHTS; Potency, µM (top dose mostly 57.5 µM), for inactives: at the highest dose activity change, negative = inhibition, hits mostly inhibitors; 5% of 1,500 active; AID 2787; note: potency is the fitted concentration of half-maximal effect; % is set by controls: 0 for no effect and ±100 for the full control effect; nearly all actives have a fitted effect of over 45% in size
# Rabbit FBPA inh – rabbit FBP aldolase inhibition by Giardia aldolase hits; Rabbit muscle FBPA enzyme inhibition, selectivity counter-screen; shares compounds with Giardia FBPA inh-1; Potency, µM (titrated, usually from 57.5 µM), for inactives: top-dose activity, negative = inhibition, most hits filed as inhibitors; 4% of 1,500 active; note: potency is the fitted concentration of half-maximal effect; % is set by controls: 0 for no effect and ±100 for the full control effect; nearly all actives have a fitted effect of over 60% in size
# GAPDH counter – GAPDH inhibition flagged for Giardia aldolase hits. 6% of 1,500 active. GAPDH coupling enzyme counterscreen, biochemical, qHTS. AID 2795. shares compounds with Giardia FBPA inh-1. Potency, µM (doses to about 57.5 µM), inactives show at the top dose activity change, negative = inhibition, hits mostly inhibitors; note: potency is the fitted concentration of half-maximal effect; % is set by controls: 0 for no effect and ±100 for the full control effect; nearly all actives have a fitted effect of over 55% in size
# * = called active by the depositor; u = inconclusive; x = no result shown; + = active, no number; [ ] = remark or other dose. Only a selection was taken, and hits are over-represented in it overall. Unless noted, calls come from the whole dose curve; as a rule, active = well fitted curve in the direction sought with a large enough effect; inconclusive = small, poorly fitted or top-dose-only effect, or another doubt; inactive = no such curve, though single readings can be large; an effect the other way counts as inactive or inconclusive.
SMILES,CHX counter-1,LmPK inhibitor,Shiga inhibitor,Giardia FBPA inh-1,Tb PYK inh,RE007 growth inh,CHX counter-2,others
Cc1c(C(=O)Nc2ccc(-c3nnc4n3CCCCC4)cc2)oc2ccc(Br)cc12,-4,-1%,14*,-4%,-6%,-14%,u,
COC(=O)c1ccc(COc2ccc(C3C4=C(CCCC4=O)Nc4onc(C)c43)cc2)cc1 (configuration not stated),7,6%,47*,-1%,-11%,2%,u,
CC(OC(=O)Cc1cccc(C(F)(F)F)c1)C(=O)Nc1ccc(Cl)cn1 (configuration not stated),9,-3%,-6,x,-2%,-30%,x,
CC1CCC/C=C/C2CC(O)CC2C(O)/C=C/C(=O)O1 (configuration not stated),5,-2%,41*,-1%,0%,3%,-7%,
CC(C)CN1CCC2(CC1)CCN(C(=O)c1cccc(F)c1)CC2,x,x,x,3%,0%,x,x,
COC(=O)C(O)(c1ccc(N(C)S(=O)(=O)c2ccccc2)cc1)C(F)(F)F (configuration not stated),13,1%,84*,-4%,3%,1%,u,
CC(C)COC(=O)N1C(COCc2ccccc2)CCC=CS1(=O)=O (configuration not stated),14,x,22,0%,x,x,x,
CC1(C(=O)NCCOc2ccccc2Cl)CC1(Cl)Cl (configuration not stated),9,-2%,18,3%,1%,1%,x,
CC(C)CCn1c(=O)c2sccc2n2c(CCCC(=O)Nc3ccc(C(C)C)cc3)nnc12,x,x,x,x,-2%,x,x,
NNC(=O)c1ccc(NS(=O)(=O)c2ccc(Br)cc2)cc1,2,4%,28*,-2%,x,x,4%,
CC(=O)NC(c1ccccc1)c1nc(-c2cccc(CO)c2)cs1 (configuration not stated),x,x,x,x,0%,3%,x,
C[C@]12CC[C@@H]3c4cc(O)c(O)cc4CC[C@H]3[C@@H]1CC[C@@H]2O,2,0.56µM*,25,16µM*,u,-15%[18.4 µM],x,LmPK confirm=u;Giardia growth=7%;Mammal cell tox=-15%;Giardia FBPA inh-2=4µM*;Rabbit FBPA inh=u;GAPDH counter=-29%
COc1cccc(C(C(=O)NC2CCCC2)N(C(=O)c2ccco2)C2CC2)c1OC (configuration not stated),-2,-3%,35*,0%,-3%,-10%,2%,
Cc1ccc(NC(=O)Nc2nnc(N3CCCC3)s2)c(C)c1,x,x,x,x,1%,x,x,
c1ccc(-c2csc(CN3CCCCC3)n2)cc1,x,x,x,x,-6%,-24%,x,
CN1CCN(C(c2cccnc2)c2ccc3cccnc3c2O)CC1 (configuration not stated),6,33%,6,u,137%,-12%,x,Giardia growth=-14%[38.3 µM];Mammal cell tox=-11%;Giardia FBPA inh-2=u;Rabbit FBPA inh=-30%;GAPDH counter=-8%
CCOC(=O)c1c(C)[nH]c(C2=NNC(=NC3CC3)SC2)c1C,10,-22%,32*,-8%,7.9µM*,-15%,0.05µM*,
Cc1ccc(NC(=O)c2cc(S(=O)(=O)N3CCCCC3)ccc2N2CCOCC2)cc1F,1,6%,31*,14%,2%,1%,-1%,
COc1ccc(C(C)(C)C)cc1NC(=O)c1ccc2c(c1)SC1=NS(=O)(=O)CCN12,-3,4%,40*,-3%,-3%,-7%,-1%,
Cn1cnnc1SCC(=O)c1cc2ccccc2o1,10,8%,12,2%,1%,-26%,x,
Cc1nc(-c2cccc(C(F)(F)F)c2)sc1C(=O)O,11,0%,58*,19%,2%,8%,5%,
CCN1CCN(C(=O)c2ccc3c(=O)n(CCC4=CCCCC4)c(=O)[nH]c3c2)CC1,11,-1%,29*,6%,-2%,7%,u,
O=C(NCCc1csc(-c2cccnc2)n1)c1ccc(Cl)cc1,-2,6%,21*,4%,3%,4%,u,
O=C(Nc1cccc(Br)c1)c1ccc(CSc2ccccc2)cc1,13,0%,47,-1%,-3%,1%,x,
Cc1ccc(NC(=O)c2cc(-c3ccc(C)c(C)c3O)n[nH]2)cc1C,0,7%,6,20%,-3%,-8%,x,
SMILES,CHX counter-1,LmPK inhibitor,Shiga inhibitor,Giardia FBPA inh-1,Tb PYK inh,RE007 growth inh,CHX counter-2,others
O=C(CSc1nnnn1-c1ccc2c(c1)OCCO2)N1CCc2ccccc21,-7,-2%,-10,-2%,1%,5%,x,
C=CCn1c(=S)[nH]c2cc(-c3ccccc3)sc2c1=O,0,0%,39*,-13%,-2%,5%,u,
Cc1ccccc1Nc1nc(N)nc(COC(=O)CCS(=O)(=O)c2ccc(Cl)cc2)n1,x,x,x,x,2%,-14%,x,
O=S(=O)(c1cnc[nH]1)N1CCN(c2ccc(F)cc2)CC1,-1,-1%,-6,11%,2%,-2%,x,
CN(C)S(=O)(=O)c1ccc(-c2csc(N/N=C/c3ccco3)n2)cc1,19,2%,29,-9%,-7%,-5%,x,
O=c1c2ccccc2[se]n1-c1ccccc1,13,22µM*,19,7.9µM*,8.9µM*,-21%,x,LmPK confirm=13µM*;Giardia growth=20µM*;Mammal cell tox=u;Giardia FBPA inh-2=u;Rabbit FBPA inh=22µM*;GAPDH counter=-6%
CC(=O)c1ccc2noc(-c3ccc(F)cc3)c2c1,13,1%,52*,-1%,-20%,-7%,2%,
NC(=O)Cc1ccc(C(=O)c2ccccc2F)s1,15,-2%,38*,8%,-7%,-6%,0%,
